Data: PubChem BioAssay AID1159580 (chemical genetic matrix, 2015)
About 2,000 (36%) of roughly 5,500 compounds were called active. About 18% were inconclusive and are not listed. No stated cut-off is given here; in the data, active means normalized growth mostly below about 0.91 (no sharp cut-off); inconclusive means no clear call, values can overlap the other calls; inactive means mostly above about 0.92. The list shows a part of the results.

Assay: chemical genetic growth profiling, strain panel (AID 1159580);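 further: tested at 20 µM; growth read once vehicle control cultures reached saturation at 30 °C; 1 = growth at the plate median or of vehicle wells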
Conditions: growth OD

Measured: normalized growth

CN(C)CCCO[C@H]1[C@@H](C(O)CO)OC2OC(C)(C)O[C@@H]21 (some centres not stated)
active: S. cerevisiae deletion strains, locus YKR001C, strain vps1, stronger effect = lower value 0.867 | S. cerevisiae deletion strains, locus YLR418C, strain cdc73, stronger effect = lower value 0.748 | S. cerevisiae deletion strains, locus YMR223W, strain ubp8, stronger effect = lower value 0.902 | S. cerevisiae deletion strains, locus YNL307C, strain MCK1, stronger effect = lower value 0.871 | S. cerevisiae deletion strains, locus YOR184W, strain ser1, stronger effect = lower value 0.872
inactive: S. cerevisiae deletion strains, locus YJR075W, strain HOC1, stronger effect = lower value 0.981 | S. cerevisiae deletion strains, locus YKL009W, strain mrt4, stronger effect = lower value 0.988 | S. cerevisiae deletion strains, locus YKL068W, stronger effect = lower value 0.99 | S. cerevisiae deletion strains, locus YKL085W, strain MDH1 (second series), stronger effect = lower value 1.01 | S. cerevisiae deletion strains, locus YKL085W, strain MDH1, stronger effect = lower value 1.01 | S. cerevisiae deletion strains, locus YKL160W, strain elf1, stronger effect = lower value 0.975 | S. cerevisiae deletion strains, locus YKL190W, strain CNB1, stronger effect = lower value 0.97 | S. cerevisiae deletion strains, locus YKR026C, strain gcn3, stronger effect = lower value 0.991 | S. cerevisiae deletion strains, locus YKR091W, strain srl3, stronger effect = lower value 0.98 | S. cerevisiae deletion strains, locus YLL001W, strain dnm1, stronger effect = lower value 0.94 | S. cerevisiae deletion strains, locus YLL026W, stronger effect = lower value 0.985 | S. cerevisiae deletion strains, locus YLL041C, strain sdh2, stronger effect = lower value 0.993 | S. cerevisiae deletion strains, locus YLR027C, strain aat2, stronger effect = lower value 0.997 | S. cerevisiae deletion strains, locus YLR039C, strain RIC1, stronger effect = lower value 0.993 | S. cerevisiae deletion strains, locus YLR058C, strain SHM2, stronger effect = lower value 0.985 | S. cerevisiae deletion strains, locus YLR102C, strain apc9, stronger effect = lower value 0.988 | S. cerevisiae deletion strains, locus YLR113W, strain HOG1, stronger effect = lower value 0.985 | S. cerevisiae deletion strains, locus YLR221C, strain rsa3, stronger effect = lower value 0.957 | S. cerevisiae deletion strains, locus YLR258W, strain gsy2, stronger effect = lower value 0.998 | S. cerevisiae deletion strains, locus YLR262C, strain YPT6 (second series), stronger effect = lower value 0.978 | S. cerevisiae deletion strains, locus YLR262C, strain YPT6, stronger effect = lower value 1.04 | S. cerevisiae deletion strains, locus YLR268W, strain sec22, stronger effect = lower value 0.945 | S. cerevisiae deletion strains, locus YLR320W, strain mms22, stronger effect = lower value 0.963 | S. cerevisiae deletion strains, locus YLR330W, strain CHS5, stronger effect = lower value 0.995 | S. cerevisiae deletion strains, locus YLR342W, strain FKS1 (second series), stronger effect = lower value 0.896 | S. cerevisiae deletion strains, locus YLR342W, strain FKS1, stronger effect = lower value 0.985 | S. cerevisiae deletion strains, locus YLR357W, strain rsc2, stronger effect = lower value 0.955 | S. cerevisiae deletion strains, locus YLR370C, strain arc18, stronger effect = lower value 0.977 | S. cerevisiae deletion strains, locus YLR371W, strain rom2, stronger effect = lower value 0.993 | S. cerevisiae deletion strains, locus YLR384C, strain iki3, stronger effect = lower value 0.972 | S. cerevisiae deletion strains, locus YML016C, strain PPZ1, stronger effect = lower value 0.979 | S. cerevisiae deletion strains, locus YML032C, strain rad52, stronger effect = lower value 0.945 | S. cerevisiae deletion strains, locus YML120C, strain ndi1, stronger effect = lower value 0.964 | S. cerevisiae deletion strains, locus YML124C, strain tub3, stronger effect = lower value 0.98 | S. cerevisiae deletion strains, locus YMR058W, strain fet3, stronger effect = lower value 0.975 | S. cerevisiae deletion strains, locus YMR078C, strain ctf18, stronger effect = lower value 0.969 | S. cerevisiae deletion strains, locus YMR125W, strain sto1, stronger effect = lower value 0.978 | S. cerevisiae deletion strains, locus YMR129W, stronger effect = lower value 0.993 | S. cerevisiae deletion strains, locus YMR205C, strain PFK2, stronger effect = lower value 0.961 | S. cerevisiae deletion strains, locus YMR231W, strain pep5, stronger effect = lower value 0.991 | S. cerevisiae deletion strains, locus YMR263W, strain SAP30, stronger effect = lower value 0.942 | S. cerevisiae deletion strains, locus YMR307W, strain GAS1, stronger effect = lower value 0.937 | S. cerevisiae deletion strains, locus YNL067W, strain RPL9B, stronger effect = lower value 0.974 | S. cerevisiae deletion strains, locus YNL071W, strain lat1, stronger effect = lower value 1.06 | S. cerevisiae deletion strains, locus YNL128W, strain TEP1, stronger effect = lower value 1 | S. cerevisiae deletion strains, locus YNL153C, strain GIM3, stronger effect = lower value 0.953 | S. cerevisiae deletion strains, locus YNL183C, strain NPR1, stronger effect = lower value 0.945 | S. cerevisiae deletion strains, locus YNL209W, strain ssb2, stronger effect = lower value 0.999 | S. cerevisiae deletion strains, locus YNL233W, strain BNI4, stronger effect = lower value 0.917 | S. cerevisiae deletion strains, locus YNL248C, strain rpa49, stronger effect = lower value 0.983 | S. cerevisiae deletion strains, locus YNL250W, strain rad50, stronger effect = lower value 0.936 | S. cerevisiae deletion strains, locus YNL271C, strain bni1, stronger effect = lower value 0.983 | S. cerevisiae deletion strains, locus YNL298W, strain CLA4, stronger effect = lower value 0.974 | S. cerevisiae deletion strains, locus YNL322C, strain KRE1 (second series), stronger effect = lower value 0.968 | S. cerevisiae deletion strains, locus YNL322C, strain KRE1, stronger effect = lower value 0.991 | S. cerevisiae deletion strains, locus YNR049C, strain mso1, stronger effect = lower value 0.971 | S. cerevisiae deletion strains, locus YNR052C, strain pop2, stronger effect = lower value 0.987 | S. cerevisiae deletion strains, locus YOL006C, strain TOP1, stronger effect = lower value 0.876 | S. cerevisiae deletion strains, locus YOL012C, strain htz1 0.444 | S. cerevisiae deletion strains, locus YOL147C, strain pex11, stronger effect = lower value 0.991 | S. cerevisiae deletion strains, locus YOR001W, strain rrp6, stronger effect = lower value 1.01 | S. cerevisiae deletion strains, locus YOR061W, strain CKA2, stronger effect = lower value 0.995 | S. cerevisiae deletion strains, locus YOR069W, strain VPS5, stronger effect = lower value 0.984 | S. cerevisiae deletion strains, locus YOR070C, strain gyp1, stronger effect = lower value 0.99 | S. cerevisiae deletion strains, locus YOR080W, strain dia2, stronger effect = lower value 0.968 | S. cerevisiae deletion strains, locus YOR083W, strain WHI5, stronger effect = lower value 0.953 | S. cerevisiae deletion strains, locus YOR106W, strain vam3, stronger effect = lower value 0.926 | S. cerevisiae deletion strains, locus YOR136W, strain idh2, stronger effect = lower value 0.966 | S. cerevisiae deletion strains, locus YOR144C, strain elg1, stronger effect = lower value 0.992 | S. cerevisiae deletion strains, locus YOR231W, strain MKK1, stronger effect = lower value 0.97 | S. cerevisiae deletion strains, locus YOR265W, strain rbl2, stronger effect = lower value 0.993 | S. cerevisiae deletion strains, locus YOR270C, strain vph1, stronger effect = lower value 0.925 | S. cerevisiae deletion strains, locus YOR290C, strain snf2, stronger effect = lower value 0.964 | S. cerevisiae deletion strains, locus YOR316C, strain cot1, stronger effect = lower value 0.988 | S. cerevisiae deletion strains, locus YPL051W, strain arl3, stronger effect = lower value 0.985 | S. cerevisiae deletion strains, locus YPL055C, strain LGE1, stronger effect = lower value 0.954 | S. cerevisiae deletion strains, locus YPL078C, strain atp4, stronger effect = lower value 0.973 | S. cerevisiae deletion strains, locus YPL106C, strain sse1, stronger effect = lower value 0.96 | S. cerevisiae deletion strains, locus YPL240C, strain hsp82, stronger effect = lower value 0.985 | S. cerevisiae deletion strains, locus YPL241C, strain CIN2, stronger effect = lower value 0.987 | S. cerevisiae deletion strains, locus YPL256C, strain CLN2, stronger effect = lower value 0.971 | S. cerevisiae deletion strains, locus YPR119W, strain clb2, stronger effect = lower value 0.992 | S. cerevisiae deletion strains, locus YPR141C, strain kar3, stronger effect = lower value 0.99 | S. cerevisiae deletion strains, locus YPR163C, strain tif3, stronger effect = lower value 0.986 | S. cerevisiae deletion strains, locus YPR167C, strain met16, stronger effect = lower value 0.992 | S. cerevisiae deletion strains, strain wtn01, stronger effect = lower value 0.922 | S. cerevisiae strains, strain wild type, stronger effect = lower value 0.909
